# Measured values: PubChem BioAssay (NCATS)
# Results filed as inconclusive are left out. The source made the active and inactive calls. Unless noted, the call rests on the fitted dose curve; in most records, active means well fitted curve in the direction sought with a large enough effect; inconclusive means small, poorly fitted or top-dose-only effect, or another doubt; inactive means no such curve, though single readings can be large; an effect the other way counts as inactive or inconclusive.
# Experiments:
# [1] = AP1 Signaling Pathway (AID 357; active means well fitted curve in either direction with a large enough effect, not every such curve was filed as active;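 further: ME-180 reporter cells stimulated with EGF at its EC50 level; on the % scale 0 is the no-effect control and ±100 the full control effect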); conditions: ME-180 AP-1-bla reporter, EGF-induced, beta-lactamase ratio, 5 h; at 7.69 µM (top of the series) unless noted
# Procedure, shortened: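 Read-out was the 460nm/530nm emission ratio (excitation 405nm) after CCF4 loading for 2.5 hours at room temperature. Cells carried an AP-1-driven beta-lactamase reporter, were stimulated with EC50 EGF plus compound for 5 hours, and AC50 values came from titrations.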
# [2] = biological target: Cytochrome P450 1A2 (Homo sapiens) (UniProt P05177); assay: p450-cyp1a2 (AID 410; calls by dose curve; further: potency means the concentration at half of the fitted maximal effect)
# Procedure, shortened: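 O-Demethylation of luciferin 6' methyl ether by human CYP1A2 is monitored as luciferase luminescence. Substrate sits at Km (100uM); enzyme is 20nM. Values are scaled to 57 uM furafylline as maximal inhibition.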
# [3] = NFAT Signaling Pathway (AID 444; active means well fitted curve in either direction with a large enough effect, not every such curve was filed as active;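 further: carbachol stimulus at about its EC50 of 1 µM final; on the % scale 0 is the no-effect control and ±100 the full control effect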); conditions: Jurkat NFAT-bla M1, carbachol, beta-lactamase ratio, 5 h; at 7.69 µM (top of the series) unless noted
# Procedure, shortened: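 Jurkat cells with NFAT-driven β-lactamase reporter and co-expressed M1 receptor, stimulated with carbachol (final 1 uM, ~EC50), compound titration, 5 h at 37 °C. CCF4 loaded 1 h at RT; 460/530 nm ratio gave %activity and AC50.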
# [4] = biological target: Glucocorticoid receptor (Homo sapiens) (UniProt P04150); assay: GR-EFC Redistribution (AID 451; calls by dose curve; further: potency means the concentration at half of the fitted maximal effect); conditions: CHO-K1 GR-EFC translocation, beta-gal luminescence, 2 h
# Procedure, shortened: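 CHO-K1 cells expressing nuclear EA and GR-ED fragments of b-gal; compounds titrated up to 46 uM final, 2 h at 37 C. GR nuclear translocation read as complemented b-gal luminescence after 1 h RT detection.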
# [5] = biological target: Mitogen-activated protein kinase 10 (Mus musculus) (UniProt Q61831); assay: JNK3 AlphaScreen Assay (AID 530; active means well fitted curve in either direction with a large enough effect, not every such curve was filed as active;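 further: kinase came from lysate of stimulated human HepG2 cells; signal reports phosphorylation of biotinylated GST-cJun 1-79 at Ser73 with 10 µM ATP; on the % scale 0 is the no-effect control and ±100 the full control effect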)
# Procedure, shortened: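 Activity was read by AlphaScreen after JNK3-containing HepG2 lysate (cytokine pre-activated) phosphorylated biotinylated GST-cJun with 10 uM ATP at room temperature. Phospho-Ser73 cJun antibody with Protein-A acceptor beads provided detection.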
# [6] = biological target: 3',5'-cyclic-AMP phosphodiesterase 4B (Homo sapiens) (UniProt Q07343); assay: qHTS Assay for Inhibitors of PDE-IV (AID 607; active means well fitted activation curve with a large enough effect in the main read-out, with a control signal flat, not every such curve was filed as active; further: % of control where 0% means no effect)
# Procedure, shortened: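 Cell-based read-out of cAMP via a modified cyclic nucleotide-gated channel and membrane potential dye (535/590 nm) in HEK293 cells expressing PDE4 endogenously. Compounds tested up to 22.9 uM final; 100 uM RO 20-1724 reference.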
# [7] = biological target: Cytochrome P450 3A4 (Homo sapiens) (UniProt P08684); assay: qHTS Assay for Activators of Cytochrome P450 3A4 (AID 885); further: nearly all actives have a fitted effect of over 65% in size
# Procedure, shortened: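 Luminescent readout of luciferin formed from 25 uM Luciferin-PPXE (KM level) by 20 nM CYP3A4 in 200 mM KPO4, with 60 min NADPH-driven reaction at room temperature after 10 min compound exposure. Ketoconazole (57 uM) defined 100% inhibition.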
# [8] = qHTS Assay for Lipid Storage Modulators (AID 1519; calls by dose curve); conditions: Drosophila S3 cells, BODIPY lipid droplet/cell ratio, laser cytometry, cells loaded with oleic acid; for activity change, negative = inhibition: at 57.5 µM (top of the series)
# Procedure, shortened: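 Cells seeded at 5,000 per well were treated with compounds over a concentration series and loaded with oleic acid (400 uM, as added). Lipid droplet fluorescence (488 nm excitation, 500-530 nm channel) was read by laser-scanning cytometry and normalized to 20 uM Triacsin C.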
# [9] = biological target: Dual specificity protein kinase CLK4 (Homo sapiens) (UniProt Q9HAZ1); assay: qHTS Assay for Inhibitors of CDC-like Kinase 4 (ADP-FP Assay) (AID 1795);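 further: recombinant human CLK4 phosphorylating RS repeat peptide at 1 µM ATP; on the % scale 0 is the no-effect control and ±100 the full control effect; nearly all actives have a fitted effect of over 60% in size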
# Procedure, shortened: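 FP readout: Orange Transcreener ADP2 tracer (4 nM) plus ADP antibody, read after 30 min at room temperature. Kinase step: 6.25 nM Clk4, 100 uM RS peptide, 1 uM ATP, pH 7.5, 1 h.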
# [10] = biological target: Ubiquitin carboxyl-terminal hydrolase 1 (Homo sapiens) (UniProt O94782); assay: Inhibitors of USP1/UAF1: Pilot qHTS (AID 504865);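 further: rhodamine fluorescence freed from ubiquitin-rhodamine substrate followed over time; top concentration of the series differs between compounds; on the % scale 0 is the no-effect control and ±100 the full control effect; nearly all actives have a fitted effect of over 35% in size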
# Procedure, shortened: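 1nM USP1/UAF1 + cpd, 15 min RT; start w/ Ub-Rho 150nM final; kinetic FL 480/540 nm, 6 reads q60 s. Buffer 50mM HEPES pH 7.8, 0.5mM EDTA, 1mM TCEP, 0.01% Tween-20, 0.1 mg/ml BSA.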
# [11] = Primary qHTS for small molecule stabilizers of the endoplasmic reticulum resident proteome: Secreted ER Calcium Modulated Protein (SERCaMP) assay (AID 1508630); further: on the % scale 0 is the no-effect control and ±100 the full control effect
# Procedure, shortened: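 The SH-SY5Y reporter protocol was run at 3 concentrations up to 38.3 uM (primary) or 11 concentrations (follow-up): 16 h compound, 100 nM thapsigargin for 4 h, then extracellular luciferase luminescence.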
# [12] = biological target: Lysosomal acid glucosylceramidase (Homo sapiens) (UniProt P04062); assay: Glucocerebrosidase-p2 (AID 348; in the data active means potency below about 10 µM; further: potency means the concentration at half of the fitted maximal effect); conditions: purified GBA, blue fluorogenic substrate, 40 min
# Procedure, shortened: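 Normal human glucocerebrosidase (0.2 nM) with blue fluorogenic substrate (80 uM final) in citrate/phosphate pH 5.9 with 10mM sodium taurocholate, 0.01% tween-20; 40 min RT, NaOH/glycine stop; fluorescence Ex 365/Em 440; AC50 from a titration from 0.6 nM upwards.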
# [13] = Stat Signaling Pathway (AID 446; active means well fitted curve in either direction with a large enough effect, not every such curve was filed as active); conditions: ME-180 SIE beta-lactamase reporter, IL-6 stimulated, 5 h; at 7.69 µM (top of the series) unless noted
# Procedure, shortened: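 FRET read-out (405 nm excitation, 460/530 nm emission) of a beta-lactamase reporter under a STAT-inducible element in ME-180 cervical carcinoma cells. Cells with compound receive 40 pM IL-6 for 5 h. Values are normalised to AC90 stimulation and AC90 JAK-inhibitor controls.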
# [14] = biological target: Glucocorticoid receptor (Homo sapiens) (UniProt P04150); assay: GR-GFP Redistribution (AID 450;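 active means compounds whose dose series gives a full or clear partial fitted curve of increased nuclear translocation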; further: potency means the concentration at half of the fitted maximal effect); conditions: U2OS GR-GFP nuclear translocation, laser cytometry, 2 h
# [15] = biological target: Cytochrome P450 3A4 (Homo sapiens) (UniProt P08684); assay: qHTS Assay for Inhibitors and Substrates of Cytochrome P450 3A4 (AID 884); further: nearly all actives have a fitted effect of over 50% in size; further: potency means the concentration at half of the fitted maximal effect
# Procedure, shortened: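 Luminescent readout of luciferin produced by CYP3A4 (20 nM) dealkylation of Luciferin-PPXE, 25 uM (its KM). NADPH-driven reaction ran 60 min at RT after 10 min compound preincubation; data scaled to 57 uM ketoconazole as 100% inhibition.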
# [16] = Confirmation and Secondary Assay for Modulators of Hemoglobin Beta Chain Splicing at IVS2 654 locus (AID 910);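 further: HeLa cells stably carrying EGFP split by mutant beta-globin IVS2-654 intron; % of control where 0% means no effect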
# Procedure, shortened: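 HeLa cells stably expressing EGFP interrupted by β-globin IVS2-654 intron, seeded overnight in Opti-MEM/2% FCS, then treated 2 days at 37 °C. Restored splicing read as total peak GFP intensity per well by laser scanning cytometry (488 nm excitation, 500–520 nm emission); 500 nM antisense PNA as control.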
# [17] = Confirmation and Secondary Assay for Modulators of Hemoglobin Beta Chain Splicing at IVS2 705 locus (AID 930);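 further: HeLa cells stably expressing the EGFP-705 splicing reporter; GFP fluorescence per well restored by corrected splicing of the IVS2-705 intron in EGFP; % of control where 0% means no effect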
# Procedure, shortened: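 HeLa IVS2-705 EGFP reporter cells, 500/well, compound 2 d at 37C; correct splicing yields fluorescent EGFP. Control: 500 nM antisense PNA. Read-out: total peak GFP intensity.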
# [18] = qHTS Assay for Identification of Small Molecule Agonists for Hypoxia Response Element Signaling Pathway (AID 914; active means well fitted activation curve with a large enough effect in the signal ratio, with a control signal flat, not every such curve was filed as active; the % refers to the signal ratio; further: potency means the concentration at half of the fitted maximal effect; on activation: % of control where 0% means no effect); conditions: ME-180 (cervical carcinoma) HRE-bla reporter, beta-lactamase ratio, CoCl2, 17 h; activation: stronger effect = higher value
# Procedure, shortened: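 HRE-bla ME-180 assay for agonist-like enhancement of an EC50 CoCl2 stimulus: 17 h at 37 degrees Celsius, CCF4 for 2.5 h, ratiometric 460/530 nm signal converted to %Activity and fitted to AC50.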
# [19] = biological target: Cytochrome P450 2C19 (Homo sapiens) (UniProt P33261); assay: qHTS Assay for Inhibitors and Substrates of Cytochrome P450 2C19 (AID 899); further: on the % scale 0 is the no-effect control and ±100 the full control effect; nearly all actives have a fitted effect of over 60% in size
# Procedure, shortened: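 Signal comes from luciferase acting on luciferin released by CYP2C19-mediated hydroxylation of Luciferin-H EGE, 10uM (KM). Assay mix: 5nM enzyme, 50mM KPO4; 60 min at 37C with NADPH regeneration. Data normalized against 57uM ketoconazole.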
# [20] = measured here: cell count channel max response
# [21] = measured here: lipid channel max response
# Chain of 3',5'-cyclic-AMP phosphodiesterase 4B (Homo sapiens) (Q07343 whole entry, looked up): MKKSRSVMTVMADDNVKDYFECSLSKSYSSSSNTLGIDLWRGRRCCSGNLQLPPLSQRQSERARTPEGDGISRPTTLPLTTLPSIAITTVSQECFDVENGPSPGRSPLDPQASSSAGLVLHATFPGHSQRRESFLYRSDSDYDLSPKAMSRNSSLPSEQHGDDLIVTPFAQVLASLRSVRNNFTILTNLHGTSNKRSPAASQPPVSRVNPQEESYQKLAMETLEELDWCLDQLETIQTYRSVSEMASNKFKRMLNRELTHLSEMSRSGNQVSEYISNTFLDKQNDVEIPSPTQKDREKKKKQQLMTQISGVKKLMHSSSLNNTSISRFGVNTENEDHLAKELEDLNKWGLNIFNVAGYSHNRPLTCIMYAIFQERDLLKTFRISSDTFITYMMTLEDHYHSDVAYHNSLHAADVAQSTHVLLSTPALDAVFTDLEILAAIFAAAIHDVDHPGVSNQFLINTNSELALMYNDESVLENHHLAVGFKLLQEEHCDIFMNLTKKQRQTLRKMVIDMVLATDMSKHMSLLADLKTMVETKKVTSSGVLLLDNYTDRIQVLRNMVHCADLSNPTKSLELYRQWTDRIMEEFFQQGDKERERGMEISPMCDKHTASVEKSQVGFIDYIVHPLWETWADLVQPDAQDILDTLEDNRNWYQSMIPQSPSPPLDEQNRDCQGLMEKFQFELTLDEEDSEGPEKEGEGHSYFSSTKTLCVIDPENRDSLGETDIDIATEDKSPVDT
# Chain of Cytochrome P450 1A2 (Homo sapiens) (P05177 whole entry, looked up): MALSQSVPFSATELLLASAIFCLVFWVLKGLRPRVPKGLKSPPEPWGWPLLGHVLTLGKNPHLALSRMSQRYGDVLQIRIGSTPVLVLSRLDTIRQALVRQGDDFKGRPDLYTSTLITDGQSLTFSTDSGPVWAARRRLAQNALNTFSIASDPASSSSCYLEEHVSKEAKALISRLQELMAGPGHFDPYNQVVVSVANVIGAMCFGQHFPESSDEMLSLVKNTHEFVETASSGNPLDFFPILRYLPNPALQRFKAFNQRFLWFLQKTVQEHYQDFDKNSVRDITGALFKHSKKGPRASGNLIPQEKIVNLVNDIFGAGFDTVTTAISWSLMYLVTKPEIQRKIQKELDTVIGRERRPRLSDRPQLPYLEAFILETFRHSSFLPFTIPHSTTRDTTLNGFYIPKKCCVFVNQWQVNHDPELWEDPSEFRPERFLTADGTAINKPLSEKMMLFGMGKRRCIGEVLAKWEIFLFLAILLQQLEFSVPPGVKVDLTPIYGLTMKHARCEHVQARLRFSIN
# Chain of Dual specificity protein kinase CLK4 (Homo sapiens) (Q9HAZ1 whole entry, looked up): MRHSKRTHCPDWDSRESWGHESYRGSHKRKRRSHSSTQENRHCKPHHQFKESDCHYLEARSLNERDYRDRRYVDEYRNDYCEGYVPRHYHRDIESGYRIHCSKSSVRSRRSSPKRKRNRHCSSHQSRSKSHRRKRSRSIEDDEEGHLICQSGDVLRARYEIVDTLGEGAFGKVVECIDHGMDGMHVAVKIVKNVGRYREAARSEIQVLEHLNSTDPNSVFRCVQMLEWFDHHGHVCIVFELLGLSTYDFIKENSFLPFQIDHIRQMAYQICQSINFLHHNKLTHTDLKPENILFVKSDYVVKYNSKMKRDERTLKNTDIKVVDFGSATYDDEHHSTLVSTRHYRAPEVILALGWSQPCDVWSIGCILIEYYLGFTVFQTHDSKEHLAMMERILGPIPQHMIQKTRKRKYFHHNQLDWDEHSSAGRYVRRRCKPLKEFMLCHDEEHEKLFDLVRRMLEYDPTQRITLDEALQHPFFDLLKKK
# Chain of Ubiquitin carboxyl-terminal hydrolase 1 (Homo sapiens) (O94782 whole entry, looked up): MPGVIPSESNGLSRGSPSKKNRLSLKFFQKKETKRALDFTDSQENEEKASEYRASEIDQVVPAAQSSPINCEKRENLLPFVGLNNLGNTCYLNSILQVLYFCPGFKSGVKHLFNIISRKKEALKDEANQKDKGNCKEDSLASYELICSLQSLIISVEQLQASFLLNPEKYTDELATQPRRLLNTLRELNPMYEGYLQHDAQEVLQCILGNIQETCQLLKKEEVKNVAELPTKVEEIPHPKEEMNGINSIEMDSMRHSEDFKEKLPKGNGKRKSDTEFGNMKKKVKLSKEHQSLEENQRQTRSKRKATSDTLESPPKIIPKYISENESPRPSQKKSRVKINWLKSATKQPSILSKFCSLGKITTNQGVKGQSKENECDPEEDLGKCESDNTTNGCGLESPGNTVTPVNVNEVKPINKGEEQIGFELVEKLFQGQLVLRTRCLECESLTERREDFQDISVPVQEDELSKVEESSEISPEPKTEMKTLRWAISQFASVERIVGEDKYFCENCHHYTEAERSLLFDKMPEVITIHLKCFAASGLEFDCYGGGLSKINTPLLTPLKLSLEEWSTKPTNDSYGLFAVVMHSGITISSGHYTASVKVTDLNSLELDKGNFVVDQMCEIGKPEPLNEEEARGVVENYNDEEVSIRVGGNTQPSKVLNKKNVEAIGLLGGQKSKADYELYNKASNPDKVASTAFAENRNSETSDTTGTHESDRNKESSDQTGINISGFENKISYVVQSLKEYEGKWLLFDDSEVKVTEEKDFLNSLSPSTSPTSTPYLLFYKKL
# Chain of Lysosomal acid glucosylceramidase (Homo sapiens) (P04062 whole entry, looked up): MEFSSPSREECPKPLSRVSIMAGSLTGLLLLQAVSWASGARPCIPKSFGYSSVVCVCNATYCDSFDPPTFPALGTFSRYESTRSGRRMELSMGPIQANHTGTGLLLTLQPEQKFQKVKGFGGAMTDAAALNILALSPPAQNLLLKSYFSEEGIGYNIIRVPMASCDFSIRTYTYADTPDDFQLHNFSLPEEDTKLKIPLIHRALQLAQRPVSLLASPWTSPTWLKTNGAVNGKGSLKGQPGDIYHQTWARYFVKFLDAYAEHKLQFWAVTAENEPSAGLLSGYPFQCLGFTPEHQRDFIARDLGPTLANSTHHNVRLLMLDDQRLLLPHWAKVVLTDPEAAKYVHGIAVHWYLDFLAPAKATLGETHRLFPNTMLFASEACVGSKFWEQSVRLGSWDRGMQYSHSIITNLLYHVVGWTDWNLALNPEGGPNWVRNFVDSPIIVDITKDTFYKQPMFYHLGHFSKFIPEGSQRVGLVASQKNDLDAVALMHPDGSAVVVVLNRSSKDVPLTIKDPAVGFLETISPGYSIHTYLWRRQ
# Chain of Cytochrome P450 3A4 (Homo sapiens) (P08684 whole entry, looked up): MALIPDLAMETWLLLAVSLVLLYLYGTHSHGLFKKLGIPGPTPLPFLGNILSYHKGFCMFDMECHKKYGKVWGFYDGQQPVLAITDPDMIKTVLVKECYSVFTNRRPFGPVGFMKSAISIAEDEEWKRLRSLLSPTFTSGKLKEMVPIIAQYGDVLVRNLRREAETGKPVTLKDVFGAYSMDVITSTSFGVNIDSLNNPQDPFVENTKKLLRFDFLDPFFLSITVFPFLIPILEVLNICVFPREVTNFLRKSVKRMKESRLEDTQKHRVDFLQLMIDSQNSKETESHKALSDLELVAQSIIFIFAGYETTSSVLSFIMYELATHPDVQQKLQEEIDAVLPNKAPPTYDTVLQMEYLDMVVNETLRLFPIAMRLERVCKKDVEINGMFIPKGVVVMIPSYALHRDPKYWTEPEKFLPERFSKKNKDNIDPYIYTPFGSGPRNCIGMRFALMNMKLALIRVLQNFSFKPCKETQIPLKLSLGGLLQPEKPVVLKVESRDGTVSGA
# Chain of Glucocorticoid receptor (Homo sapiens) (P04150 whole entry, looked up, the tested form may be a part): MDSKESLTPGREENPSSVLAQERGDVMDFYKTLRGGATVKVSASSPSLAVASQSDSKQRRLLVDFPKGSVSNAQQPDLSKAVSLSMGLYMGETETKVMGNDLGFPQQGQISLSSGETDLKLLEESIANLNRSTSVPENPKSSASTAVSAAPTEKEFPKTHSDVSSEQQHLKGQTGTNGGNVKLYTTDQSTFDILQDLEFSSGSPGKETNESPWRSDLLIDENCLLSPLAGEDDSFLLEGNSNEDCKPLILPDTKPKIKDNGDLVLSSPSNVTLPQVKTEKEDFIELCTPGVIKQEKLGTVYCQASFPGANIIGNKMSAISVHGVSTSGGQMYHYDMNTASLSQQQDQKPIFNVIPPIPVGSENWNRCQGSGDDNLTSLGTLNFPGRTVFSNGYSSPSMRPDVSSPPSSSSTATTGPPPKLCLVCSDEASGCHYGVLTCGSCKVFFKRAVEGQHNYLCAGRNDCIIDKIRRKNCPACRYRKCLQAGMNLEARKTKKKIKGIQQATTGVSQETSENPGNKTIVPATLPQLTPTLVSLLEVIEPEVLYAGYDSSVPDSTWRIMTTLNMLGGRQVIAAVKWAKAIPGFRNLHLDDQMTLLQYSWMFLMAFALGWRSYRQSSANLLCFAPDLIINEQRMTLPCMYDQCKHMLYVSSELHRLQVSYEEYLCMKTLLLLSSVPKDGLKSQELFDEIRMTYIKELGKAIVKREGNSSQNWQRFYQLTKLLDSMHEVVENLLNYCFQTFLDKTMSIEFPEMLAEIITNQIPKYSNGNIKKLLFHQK
# Chain of Cytochrome P450 2C19 (Homo sapiens) (P33261 whole entry, looked up): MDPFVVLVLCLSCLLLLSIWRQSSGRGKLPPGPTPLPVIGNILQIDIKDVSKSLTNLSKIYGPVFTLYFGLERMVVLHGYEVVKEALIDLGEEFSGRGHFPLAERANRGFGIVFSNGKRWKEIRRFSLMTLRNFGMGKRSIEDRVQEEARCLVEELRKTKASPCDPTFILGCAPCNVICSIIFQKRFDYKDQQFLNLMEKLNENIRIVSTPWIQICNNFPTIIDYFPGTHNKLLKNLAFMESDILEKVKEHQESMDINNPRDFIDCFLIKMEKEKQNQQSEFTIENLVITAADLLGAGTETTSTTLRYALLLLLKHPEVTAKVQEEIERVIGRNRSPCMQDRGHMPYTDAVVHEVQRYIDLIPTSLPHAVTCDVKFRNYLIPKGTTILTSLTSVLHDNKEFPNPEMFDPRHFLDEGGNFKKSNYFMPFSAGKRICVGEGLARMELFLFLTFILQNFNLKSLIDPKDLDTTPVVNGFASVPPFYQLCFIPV
structure (smiles),measurement,setting,value
CN(C)c1ccc(-c2nc(NCCN3CCOCC3)c3ccccc3n2)cc1,"activity change, negative = inhibition",[1],1.67% (inactive)
same,Potency,[2],7.94 µM (active)
same,"activity change, negative = inhibition",[3],-21.3% (inactive)
same,Potency,[4],> 46 µM (inactive)
same,outcome,[5],inactive
same,Potency,[6],inactive
same,Potency,[7],inactive
same,"activity change, negative = inhibition",[8],3.01% (inactive)
same,max response,[8]; [20],9.82%
same,max response,[8]; [21],10.9%
same,Potency,[9],inactive
same,Potency,[10],inactive
same,Potency,[11],inactive
N#Cc1cccc(-c2cc(NCc3ccccc3)ncn2)c1,Potency,[12],> 11.4 µM (inactive)
same,"activity change, negative = inhibition",[1],-7.27% (inactive)
same,Potency,[2],1 µM (active)
same,"activity change, negative = inhibition",[3],17.5% (inactive)
same,"activity, negative = inhibition",[13],4.28% (inactive)
same,Potency,[14],> 46 µM (inactive)
same,Potency,[4],> 46 µM (inactive)
same,outcome,[5],inactive
same,"activity change, negative = inhibition",[8],6.18% (inactive)
same,max response,[8]; [20],26.4%
same,max response,[8]; [21],32.1%
same,Potency,[10],inactive
same,Potency,[11],inactive
CS(=O)(=O)Nc1cccc(-c2cncnc2NCc2cccs2)c1,Potency,[12],> 11.4 µM (inactive)
same,"activity change, negative = inhibition",[1],5.06% (inactive)
same,Potency,[2],15.8 µM (active)
same,"activity change, negative = inhibition",[3],2.17% (inactive)
same,"activity, negative = inhibition",[13],12.4% (inactive)
same,Potency,[14],> 46 µM (inactive)
same,Potency,[4],> 46 µM (inactive)
same,outcome,[5],inactive
same,Potency,[6],inactive
same,Potency,[15],0.398 µM (active)
same,Potency,[7],inactive
same,outcome,[16],inactive
same,outcome,[17],inactive
same,"activity change, negative = inhibition",[8],4.63% (inactive)
same,max response,[8]; [20],8.3%
same,max response,[8]; [21],16.7%
same,Potency,[10],inactive
same,Potency,[11],inactive
CN1CCN(c2ncc3nc(-c4cccs4)c(=O)n(CCC#N)c3n2)CC1,Potency,[12],> 11.4 µM (inactive)
same,Potency,[2],15.8 µM (active)
same,Potency,[14],> 9.22 µM (inactive)
same,Potency,[4],> 46 µM (inactive)
same,outcome,[5],inactive
same,Potency,[6],inactive
same,Potency,[7],inactive
same,Potency,[18],3.16 µM (active)
same,"activity change, negative = inhibition",[8],0.733% (inactive)
same,max response,[8]; [20],11.3%
same,max response,[8]; [21],9.27%
same,Potency,[9],inactive
same,Potency,[10],inactive
same,Potency,[11],inactive
CCNc1ncc2nc(C)c(=O)n(-c3ccc(OC)cc3)c2n1,Potency,[12],> 11.4 µM (inactive)
same,"activity change, negative = inhibition",[1],-29.8% (inactive)
same,Potency,[2],15.8 µM (active)
same,"activity change, negative = inhibition",[3],14.3% (inactive)
same,"activity, negative = inhibition",[13],-9.6% (inactive)
same,Potency,[14],> 9.22 µM (inactive)
same,Potency,[4],> 46 µM (inactive)
same,outcome,[5],inactive
same,Potency,[15],inactive
same,Potency,[19],inactive
same,activation,[18],-10.1% (inactive)
same,"activity change, negative = inhibition",[8],4.59% (inactive)
same,max response,[8]; [20],11.9%
same,max response,[8]; [21],15%
same,Potency,[9],inactive
same,Potency,[10],inactive
same,Potency,[11],inactive
CN(C)Cc1ccccc1-c1cc(NC2CC2)ncn1,Potency,[12],> 11.4 µM (inactive)
same,"activity change, negative = inhibition",[1],-5.78% (inactive)
same,Potency,[2],12.6 µM (active)
same,"activity change, negative = inhibition",[3],-10% (inactive)
same,"activity, negative = inhibition",[13],12.3% (inactive)
same,Potency,[14],> 46 µM (inactive)
same,Potency,[4],> 46 µM (inactive)
same,outcome,[5],inactive
same,Potency,[6],inactive
same,Potency,[7],inactive
same,outcome,[16],inactive
same,outcome,[17],inactive
same,"activity change, negative = inhibition",[8],8.29% (inactive)
same,max response,[8]; [20],13%
same,max response,[8]; [21],22.4%
same,Potency,[10],inactive
same,Potency,[11],inactive
